# HSF1 inh – HSF1 inhibition; NIH3T3-HGL HSE-luciferase, MG132-induced, luminescence 8 h; active compounds read low; activity change, negative = inhibition, % at 7.5 µM (by protocol); 0.77% of 300,000 active; AID 2098;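 active means more than half of replicate wells show activity change below -50%, luminescence cut by over half; inconclusive means some wells, but at most half, below -50%; inactive means no replicate well below -50%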;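 further: luciferase reports HSF-1 transcriptional activity via heat shock element; 0% = median of DMSO wells and -100% = zero luminescence signal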
# esBAF inh – SWI/SNF esBAF complex inhibition; mouse ES cells, Bmi1-luciferase knock-in reporter, 24 h; 100% = twice the neutral-well signal; reporter increase, % at 12.5 µM; 2% of 350,000 active; in the data active means activation above about 40%; inconclusive means no clear call, values can overlap the other calls;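 further: 0% = median of the plate's neutral control wells and 100% = double that signal; a rise in the Bmi1 reporter signal indicates esBAF inhibition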
# Vif imaging – inhibitors of HIV Vif. HEK293T cells, Vif self-association by quenched fluorescence, imaging, 24 h. inhibition, % at 7.49 µM. 0.35% of 340,000 active; in the data active means inhibition above about 50%, passing the limit was not always enough; inconclusive means no clear call, values can overlap the other calls; inactive means below about 31%
# HSF-1 act – increases HSF-1 driven luciferase reporter signal; activation, % at 9 µM; 1.7% of 300,000 active; NIH3T3-HGL HSF-1 luciferase reporter, MG132, 8 h; 100% = twice DMSO control signal;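 active means mean replicate activation of at least 50% with a set share of replicates each reaching 50%; inconclusive means only one of those two conditions met; inactive means mean below 50% and too few replicates reaching it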;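 further: 0% = median of the neutral control wells and 100% = twice that signal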
# esBAF Ring1 qPCR – esBAF inhibition confirmed by Ring1 de-repression; fold change at 33 µM; mouse ESC E14, Ring1 mRNA RT-qPCR fold change; AID 743176; 550 tested, under 10 active; shares compounds with esBAF inh;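 active means Ring1 gene expression raised more than 2-fold over untreated cells in both replicates at either tested dose; inconclusive means only one replicate above 2-fold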;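 further: Ring1 transcript normalised to actin housekeeping signal by TaqMan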
# esBAF Fgf4 qPCR – represses Fgf4 in mouse ESCs, confirming esBAF inhibition; AID 743177; Fgf4 expression fold change at 33 µM; 4% of 550 active; shares compounds with esBAF inh; mouse ESC E14, Fgf4 mRNA qPCR fold change; active compounds read low;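 active means Fgf4 expression under 0.8 fold of control in both repeat measurements at one or both tested doses; inconclusive means under 0.8 fold in just a single repeat measurement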;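 further: Fgf4 transcript normalised to actin in duplex TaqMan qPCR; cells exposed to compound for 24 h before lysis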
# Bmi1 derepress – de-represses Bmi1 in mouse ESCs, confirming esBAF inhibition | fold change at 33 µM | AID 743180 | 550 tested, under 10 active | shares compounds with esBAF inh | mouse ESE14 ES cells, Bmi1 mRNA qPCR fold; active compounds read high;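 active means Bmi1 expression fold change above 6 at either tested concentration, seen in replicate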;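 further: higher fold means more Bmi1 de-repression and stronger esBAF inhibition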
# A549 cytotox – kills or reduces viability of A549 cells; shares compounds with esBAF inh; A549 cytotoxicity, plate reader; cell viability change % (negative = cytotoxic), % at 25 µM, hits read low; 550 tested, under 10 active; AID 743188; call rule not given here
# HepG2 tox SP – cytotoxicity in HepG2 cells | shares compounds with esBAF inh | plate reader; active compounds read low | activity change, negative = inhibition, % at 25 µM | 4% of 550 active | AID 743189; in the data active means activity change below about -50%
# HEK293 cytotox SP – HEK293 cell cytotoxicity at single point; shares compounds with esBAF inh; plate reader; activity change, negative = inhibition, % at 25 µM, hits read low; 3% of 550 active; AID 743190; in the data active means activity change below about -38%, passing the limit was not always enough
# * marks the source's active call; other numbers are inactive results; u = inconclusive; x = no result given. Most compounds without a hit are left out; they make up all but 3.4% or so of the library.
SMILES,HSF1 inh,esBAF inh,Vif imaging,HSF-1 act,esBAF Ring1 qPCR,esBAF Fgf4 qPCR,Bmi1 derepress,A549 cytotox,HepG2 tox SP,HEK293 cytotox SP
COc1ccc(CNC(=O)c2ccc(N3CCOCC3)c([N+](=O)[O-])c2)cc1,-1,x,32,11,x,x,x,x,x,x
CCN(C(=O)c1cc2c(=O)n3ccccc3nc2n1C)C1CCCCC1,9,38,10,27,x,x,x,x,x,x
COc1ccc(NC(=O)c2ccc(=O)oc2)cc1,2,0,8,17,x,x,x,x,x,x
CCCN1CCC(=O)N([C@H](CSc2ccccc2)CC(C)C)CC1,-2,37,-4,2,x,x,x,x,x,x
Cc1csc(Nc2nc(N)c(C(=O)Nc3ccccc3)o2)n1,0,52*,7,7,1.5,0.95,1.8,5,13,-8
C[C@@H]1CN([C@@H](C)CO)S(=O)(=O)c2ccc(C3=CCCC3)cc2O[C@@H]1CN(C)C(=O)c1ccccc1,x,-4,x,x,x,x,x,x,x,x
CO[C@H]1CN(C)C(=O)c2ccc(NC(=O)C3CC3)cc2OC[C@@H](C)N(C(=O)NC(C)C)C[C@@H]1C,x,6,x,x,x,x,x,x,x,x
COc1cc(NCCCC(C)N)c2ncccc2c1 (stereo unspecified),18,-8,x,34,x,x,x,x,x,x
O=c1sc(N2CCN(c3ccc(F)cc3)CC2)nc2ccsc12,14,62*,68*,39,1.3,0.94,1.6,3,-13,-9
ClCCn1cnc2c(SCc3ccccc3)ncnc21,x,59*,2,x,1.1,u,2.2,-39,-16,-53*
Cc1ccc(Nc2ncnc3sc(C)c(C)c23)cc1,1,59*,-2,8,1.2,0.92,1.4,-2,-12,-3
CO[C@H]1CN(C)C(=O)c2ccc(NC(=O)Nc3cccc(F)c3)cc2OC[C@@H](C)N(C(=O)C2CC2)C[C@@H]1C,x,9,x,x,x,x,x,x,x,x
Cc1cc(C(=O)Nc2cccc3c2O[C@@H](CN(C)Cc2ccc(Cl)c(Cl)c2)[C@H](C)CN([C@H](C)CO)C3=O)n(C)n1,x,0,x,x,x,x,x,x,x,x
CCCC1CCC(c2nc(-c3cccnc3)no2)CC1 (stereo unspecified),2,60*,-2,16,1.2,u,1.7,-3,-27,-10
O=C(Nc1ccc(F)cc1F)NC1CCCCCCC1,x,63*,1,x,1,0.83,1.8,-7,-51*,-16
Fc1cc(Cl)cc2ccc(-c3ccccc3)nc12,x,56*,-3,x,1.5,0.98,1.8,9,67,-5
CO[C@@H]1CN(C)C(=O)c2cc(NS(C)(=O)=O)ccc2OC[C@@H](C)N(CC2CCCCC2)C[C@H]1C,x,-4,x,x,x,x,x,x,x,x
CC1(C)CNC(=O)c2sc(NC(=O)c3ccccc3)nc2C1,12,84*,5,34,1.1,1,1.5,-2,-26,-24
CC(C)c1ccc(NC(=O)c2ccc3snnc3c2)cc1,22,72*,3,22,1.2,0.94,1.8,-3,11,-5
COc1ccc(Nc2cc(C)c3c(O)cccc3n2)cc1,13,57*,1,11,1.4,1.2,1.2,-8,6,-13
Cc1ccc(C)c(N2CCN(C(=O)CCc3nc(-c4ccccc4C(F)(F)F)no3)CC2)c1,x,73*,-12,x,1.3,0.96,1.6,-5,-21,-10
CC(C)C(c1nnnn1Cc1ccc2c(c1)OCO2)N1CCN(c2ccccc2)CC1 (stereo unspecified),0,-6,-12,-19,x,x,x,x,x,x
Cc1ccc(NCc2ccccc2F)cc1,7,x,-7,2,x,x,x,x,x,x
CC=Cc1ccc2n(c1=O)C[C@@H]1[C@@H](CO)[C@H](C(=O)Nc3nccs3)N(C(=O)CC)[C@H]21 (mixture of isomers),x,-1,x,x,x,x,x,x,x,x
NNC(=O)c1nc2ccccc2s1,x,68*,9,x,1.2,0.83,1.7,-5,-48,-10
SMILES,HSF1 inh,esBAF inh,Vif imaging,HSF-1 act,esBAF Ring1 qPCR,esBAF Fgf4 qPCR,Bmi1 derepress,A549 cytotox,HepG2 tox SP,HEK293 cytotox SP
O=C(Nc1ccc(Cc2ccncc2)cc1)c1cccc([N+](=O)[O-])c1,0,3,8,11,x,x,x,x,x,x
O=C(Nc1nc2ccc(Cl)cc2s1)c1cccc(N2C(=O)CCC2=O)c1,9,67*,-22,2,1.7,1,1.3,-12,11,0
CCCC(=O)Nc1ccc2c(c1)C(=O)N(C)C[C@H](OC)[C@@H](C)CN(C(=O)CC)[C@@H](C)CO2,x,1,x,x,x,x,x,x,x,x
c1ccc(CCNc2nc3ccccc3s2)cc1,27,55*,5,56*,1.2,1,1.8,-9,-1,-23
CN(C)S(=O)(=O)c1ccc(C(=O)Nc2ccc3c(c2)CCC3)cc1,8,75*,-4,9,1,0.94,1.7,-2,-43,-14
Clc1cccc2sc(N3CCCCC3)nc12,18,61*,1,28,1.2,0.93,1.8,-1,-1,-3
COc1ccc(CNc2nc3ccccc3s2)cc1OC,20,62*,-1,29,0.99,0.87,1.6,-6,-5,-12
Cc1noc(C)c1S(=O)(=O)Nc1ccc2c(c1)CC(=O)N([C@@H](C)CO)C[C@@H](C)[C@@H](CN(C)CC1CCCCC1)O2,x,-5,x,x,x,x,x,x,x,x
CCOC(=O)N1CCN(C(=O)c2ccc(Cn3c(=S)[nH]c4ccc(Br)cc4c3=O)cc2)CC1,-15,-16,-12,-30,x,x,x,x,x,x
CCc1ccccc1NC(=O)NC1CCCCC1,3,-7,x,-5,x,x,x,x,x,x
C[C@H](CO)N1C[C@H](C)[C@@H](CN(C)C(=O)Nc2cccc(F)c2)Oc2ncc(C3=CCCC3)cc2C1=O,x,5,x,x,x,x,x,x,x,x
Cc1sc2c(c1C)CN(C(C)(C)C)CN2C(=O)c1ccccc1,19,66*,-10,35,1.2,0.92,1.4,8,0,0
CCNC(=O)O/N=C(\C)c1sc(-c2ccccc2)nc1C,15,63*,4,37,0.96,0.8,1.7,-7,-17,-18
CN(Cc1nccs1)C(=O)c1ccc2nc(Cc3ccccc3F)oc2c1,29,67*,4,45,1.2,0.94,1.4,-6,-18,-12
COCCNC(=O)C[C@H]1CC[C@@H]2[C@H](COc3ccc(NC(=O)c4cnccn4)cc3C(=O)N2C)O1,x,0,x,x,x,x,x,x,x,x
Cc1nn(-c2ccccc2)c2sc(C(=O)O)cc12,3,7,20,-5,x,x,x,x,x,x

# Screens from PubChem.
